Assay [1] in a line: inhibitors of TNFa-induced NFkB p65 translocation, primary screen, imaging, HUVEC, MLSMR starter and 10KST1 sets (AID 438;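 active = inhibition above 20% together with a positive visual image hit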;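 also: compound added about 3h40 before a 20 min TNFalpha stimulation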;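 as to inhibition: signal is the nuclear over cytoplasmic p65 intensity ratio per well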). The following applies: HUVEC TNFa-induced p65 nuclear translocation; cell count: measured here: nuclei count (cytotoxicity indicator), at 2.08 µM; inhibition: at 2 µM, stronger effect = higher value, 0% TNFa-plus-vehicle, 100% no-TNFa wells.
The nature of assay [2]: inhibitors of mutant huntingtin aggregation, primary screen, imaging, exon1htt(103Q)mCFP cells, high-content imaging (AID 483;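 active = visual image review flags a hit and inhibition of aggregation exceeds 20%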;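 also: compound exposure lasted 3 days before fixation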;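 as to nuclei count: percent of the per-plate median nuclei count of sample wells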). The following applies: exon1htt(103Q)mCFP cell line, aggregate imaging, at 2 µM; inhibition of aggregation: stronger effect = higher value; nuclei count: measured here: cell count, toxicity.
Assay [3] in a line: inhibitors of E-selectin induction by TNFa, primary screen, imaging, HUVEC, immunofluorescence, MLSMR starter and 10KST1 sets (AID 487;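 active = visually confirmed hit in the image check and inhibition above 20%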;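 as to inhibition: signal is fraction of cell area covered by stained E-selectin grains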;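 as to nuclei count: 100% = median nuclei count of all wells on the same plate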). The following applies: HUVEC TNFalpha-induced E-selectin immunofluorescence imaging, at 2 µM; inhibition: stronger effect = higher value; nuclei count: measured here: cell number, toxicity.
In assay [4] the target is Voltage-gated potassium channel subunit beta-2 (Rattus norvegicus) (UniProt P62483). Put plainly: KvBeta enzyme negative modulators, primary screen, biochemical, NADPH fluorescence (AID 622;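 active = fluorescence slope higher than the sample average by over 3 SD, cut at about -0.22 in these data, passing the limit was not always enough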;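 also: slope of raw intensity against log time taken from 70 to 1610 s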). The following applies: recombinant KvBeta, 4-cyanobenzaldehyde reduction, at 10 µM, stronger effect = higher value.
Assay [5] shares this target. Put plainly: KvBeta positive modulators, primary screen, biochemical, NADPH fluorescence (AID 623;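 active = NADPH fluorescence slope more negative than the mean of all samples by about 3 SD, 99.7% confidence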;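 also: fluorescence intensity change per second fitted from 20 to 320 s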). The following applies: Recombinant KvBeta, NADPH fluorescence decrease slope, 10 min; at 10 µM; stronger effect = lower value.
The target in assay [6] is Alpha-2C adrenergic receptor (Homo sapiens) (UniProt P18825). Put plainly: modulators of alpha2C/GIRK thallium flux, primary screen, cell-based, HEK293 alpha2C/GIRK1/2 (AID 624).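 Also: slope of fluorescence ratio to pre-addition baseline per second over 15 to 24 s.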 The following applies: thallium flux BTC fluorescence, at 10 µM, actives lie on both sides.
A short description of assay [7]: inhibitors of Sendai virus-induced IRF3 signaling, primary screen, TLR/RLR signaling modifier project, cell-based, Sendai virus stimulus, luciferase, 10K MLSCN set (AID 602276;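 active = inhibition at or above 50% at 10 µM; inactive = inhibition below 50%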;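 also: firefly luciferase from ISG56 promoter only with Renilla not read in this screen; 0% = Sendai virus plus DMSO and 100% = medium plus DMSO without virus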). The following applies: HEK293 RL24 IRF3 luciferase reporter, at 10 µM, stronger effect = higher value.
Assay [8] is described as follows: inhibitors of poly I:C-induced TLR3 signaling, primary screen, cell-based, poly I:C stimulus, luciferase, 10K MLSCN set (AID 602277;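 active = inhibition of the reporter signal at or above 50%; inactive = inhibition below 50%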). The following applies: HEK293-TLR3 RL24 IRF3 luciferase reporter, at 10 µM, stronger effect = higher value.

Active and inactive are the calls of the source.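 The calls were made as follows, unless noted: active = fluorescence slope after compound addition differing from the mean of all screened samples at 99.7% confidence, in either direction; inactive = the rest.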

Voltage-gated potassium channel subunit beta-2 (Rattus norvegicus), sequence (P62483 whole entry, looked up): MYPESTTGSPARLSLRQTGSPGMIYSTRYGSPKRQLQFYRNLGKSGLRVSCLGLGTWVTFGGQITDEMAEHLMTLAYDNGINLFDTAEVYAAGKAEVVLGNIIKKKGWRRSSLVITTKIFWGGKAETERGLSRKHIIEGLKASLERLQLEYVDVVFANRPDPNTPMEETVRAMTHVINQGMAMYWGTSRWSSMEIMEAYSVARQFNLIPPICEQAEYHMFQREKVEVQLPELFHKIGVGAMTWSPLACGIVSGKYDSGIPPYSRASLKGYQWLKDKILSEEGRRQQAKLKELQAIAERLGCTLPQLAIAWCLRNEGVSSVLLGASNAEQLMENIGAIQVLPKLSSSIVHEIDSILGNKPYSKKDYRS
Alpha-2C adrenergic receptor (Homo sapiens), sequence (P18825 whole entry, looked up): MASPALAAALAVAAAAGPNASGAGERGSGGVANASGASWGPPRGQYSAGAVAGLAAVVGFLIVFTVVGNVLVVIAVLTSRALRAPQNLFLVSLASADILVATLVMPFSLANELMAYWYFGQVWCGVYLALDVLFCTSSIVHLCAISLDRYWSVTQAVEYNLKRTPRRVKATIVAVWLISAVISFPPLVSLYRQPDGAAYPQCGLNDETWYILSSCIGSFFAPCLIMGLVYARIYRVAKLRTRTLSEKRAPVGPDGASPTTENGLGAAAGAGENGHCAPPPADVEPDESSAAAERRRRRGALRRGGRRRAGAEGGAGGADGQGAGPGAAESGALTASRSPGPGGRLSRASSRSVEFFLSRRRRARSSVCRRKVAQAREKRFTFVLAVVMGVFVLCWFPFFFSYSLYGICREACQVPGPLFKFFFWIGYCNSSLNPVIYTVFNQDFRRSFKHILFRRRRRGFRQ

`O=C(CN1CCCN(S(=O)(=O)c2ccc(Br)cc2)CC1)Nc1ccc2c(c1)OCO2`: the cell count in assay [1] came to 587. Also, the inhibition in assay [1] is -4.1% (inactive); in assay [3], -24.8% (inactive); in assay [7] it was 10.3% (inactive); in assay [8], 38.2% (inactive). In addition, the inhibition of aggregation in assay [2] was -15.4% (inactive). Also, the nuclei count in assay [2] stood at 107%; in assay [3], 84.9%. Besides, the fluorescence slope in assay [4] was -0.491 (inactive). Besides, the NADPH fluorescence slope in assay [5] is -3.2e-05 (inactive). Moreover, the slope in assay [6] is 0.00566 (inactive).
On to `Nc1cc(N)cc(-c2nc3ccccc3o2)c1`, for which the cell count in assay [1] worked out at 595. For the same compound, the inhibition in assay [1] was -1.3% (inactive); in assay [3], -53.9% (inactive); in assay [7], -12.2% (inactive); in assay [8] it was -26% (inactive). Further, the inhibition of aggregation in assay [2] is -3.7% (inactive). The values for the nuclei count in assay [2] and in assay [3] were 109% and 116%, respectively. Also, in assay [4], the fluorescence slope was -0.56 (inactive). Also, the NADPH fluorescence slope in assay [5] was -4.4e-05 (inactive). Also, in assay [6], the slope was 0.00618 (inactive).
With `O=C(NCc1nnc(SCC(=O)N2CCC(Cc3ccccc3)CC2)o1)c1ccccc1F`, the cell count in assay [1] worked out at 574. Further, the inhibition is -0.4% (inactive) in assay [1], 5.1% (inactive) in assay [3], -4.5% (inactive) in assay [7] and 8.45% (inactive) in assay [8]. Also, the inhibition of aggregation in assay [2] is 4.4% (inactive). The nuclei count in assay [2] is 112%; in assay [3], 110%. Moreover, in assay [4], the fluorescence slope is -0.549 (inactive). In addition, the NADPH fluorescence slope in assay [5] is -5.6e-05 (inactive). Besides, the slope in assay [6] was 0.00657 (inactive).
As to `CCOC(=O)N1CCC(NC(=O)c2ccc(CS(=O)(=O)c3c(Cl)cccc3Cl)o2)CC1`, in assay [1], the cell count worked out at 608. Further, the inhibition is -3.7% (inactive) in assay [1], -44.1% (inactive) in assay [3], 16.5% (inactive) in assay [7] and 0.288% (inactive) in assay [8]. Besides, the inhibition of aggregation in assay [2] was 10.7% (inactive). In addition, the nuclei count was found to be 94.3% in assay [2] and 104% in assay [3]. For the same compound, the fluorescence slope in assay [4] is -0.611 (inactive). Further, the NADPH fluorescence slope in assay [5] was 2.7e-05 (inactive). The slope in assay [6] is 0.00587 (inactive).
With `COc1ccc(-n2ncc3c(=O)n(CC(=O)OCc4ccccc4)cnc32)cc1`, in assay [1], the cell count came to 506. For the same compound, the inhibition in assay [1] was 5.2% (inactive); in assay [3] it was -26% (inactive); in assay [7] it was -0.623% (inactive); in assay [8] it was 3.88% (inactive). In addition, the inhibition of aggregation in assay [2] is -19.6% (inactive). The nuclei count is 94.6% in assay [2] and 101% in assay [3]. For the same compound, the fluorescence slope in assay [4] is -0.377 (inactive). The NADPH fluorescence slope in assay [5] was -4.4e-05 (inactive). The slope in assay [6] was 0.00543 (inactive).
With `CCCCCc1c(O)nc(SCC(=O)NCC2CCCO2)[nH]c1=O` (stereo not drawn), the cell count in assay [1] is 579. Further, the inhibition in assay [1] was 7.7% (inactive); in assay [3], -51.3% (inactive); in assay [7] it was 3.21% (inactive); in assay [8], 1.9% (inactive). In addition, the inhibition of aggregation in assay [2] was -2.5% (inactive). In addition, the nuclei count in assay [2] was determined as 108%; in assay [3], 111%. Further, the fluorescence slope in assay [4] was -0.417 (inactive). For the same compound, the NADPH fluorescence slope in assay [5] is 3.1e-05 (inactive). In addition, the slope in assay [6] is 0.00681 (inactive).
Consider `Cc1noc(C)c1S(=O)(=O)N1CCN(Cc2ccc3c(c2)OCO3)CC1`, for which the cell count in assay [1] is 730. Besides, the inhibition is 2.5% (inactive) in assay [1], -16.7% (inactive) in assay [3], 4.24% (inactive) in assay [7] and 18.3% (inactive) in assay [8]. Moreover, the inhibition of aggregation in assay [2] is 0.3% (inactive). Also, the nuclei count in assay [2] was 106%; in assay [3] it was 117%. Besides, the fluorescence slope in assay [4] was -0.542 (inactive). In assay [5], the NADPH fluorescence slope is -2e-05 (inactive). Also, in assay [6], the slope is 0.00533 (inactive).
With `O=S(=O)(NCc1cn2ccccc2n1)c1cc(F)ccc1F`, in assay [1], the cell count was 282. Moreover, the inhibition in assay [1] is 4.3% (inactive); in assay [3], 9.5% (inactive); in assay [7], -0.696% (inactive); in assay [8], 8.79% (inactive). Moreover, the inhibition of aggregation in assay [2] is 19.7% (inactive). The nuclei count in assay [2] worked out at 78.5%; in assay [3] it was 88.5%. Besides, the fluorescence slope in assay [4] was -0.287 (inactive). Moreover, in assay [5], the NADPH fluorescence slope is -5.3e-05 (inactive). The slope in assay [6] is 0.00441 (inactive).

For the origin of these results see PubChem BioAssay.
